Assay results taken from PubChem BioAssay (NCATS).

Molecular target: Nicotinamide N-methyltransferase (Homo sapiens) (UniProt P40261)
Assay: Confirmatory Screen for Target Class Profiling of Small Molecule Inhibitors of Methyltransferases (AID 1745852)
Settings: MTase-Glo luminescence, SAH detection, recombinant enzyme; measured here: NNMT max response; stronger effect = lower value

Sequence of Nicotinamide N-methyltransferase (Homo sapiens) (P40261 whole entry, looked up): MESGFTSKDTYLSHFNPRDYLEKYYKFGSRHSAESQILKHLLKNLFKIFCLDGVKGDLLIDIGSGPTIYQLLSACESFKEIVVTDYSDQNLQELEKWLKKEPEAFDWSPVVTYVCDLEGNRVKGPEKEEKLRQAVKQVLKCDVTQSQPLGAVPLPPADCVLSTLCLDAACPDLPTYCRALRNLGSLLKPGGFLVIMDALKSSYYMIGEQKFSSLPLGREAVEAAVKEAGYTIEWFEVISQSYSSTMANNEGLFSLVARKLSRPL

SMILES | activity
Cc1nn(C(=O)CCC(=O)N2CCC(Cc3nncn3CC3CC3)CC2)c2ccccc12 | -59.9%
CC1CCCCN1CCNC(=O)Cn1ccc2cc(S(=O)(=O)N3CCCCC3)ccc21 (stereo not given) | -0.249%
CC1CC(C)CN(S(=O)(=O)c2ccc3c(c2)oc(=O)n3CC(=O)Nc2ccc(Cl)cc2)C1 (stereo not given) | -8.67%
CCCC1=Nc2cc(C(=O)NCCCN3CCCCC3CC)ccc2Sc2ccc(C)cc21 (stereo not given) | -7.02%
Cc1ccc(NS(=O)(=O)c2ccc3c(c2)[C@H]2C=CC[C@H]2[C@@H](c2cccc(Cl)c2)N3)c(C)c1 | -16.4%
CC[C@H](C)NC(=O)c1sc(=S)n2c1[nH]c(=O)c1cc(Cl)ccc12 | -78.5%
Cc1noc(C)c1-c1cc(-c2ccc(CN(C)C)cc2)cn2cncc12 | -10.7%
CCN(CCc1nc2ccc(C)cc2[nH]1)C(=O)c1ccccc1C1CCNC1 (stereo not given) | 7.78%
O=S(=O)(c1ccc(Br)cc1)c1nnn2c1nc(NCCc1c[nH]c3ccccc13)c1ccccc12 | -1.21%
Cc1ccc(CNC(=O)c2ccc3c(=O)[nH]c4c(C(=O)NC(C)C)sc(=S)n4c3c2)cc1 | -65.3%
O=C(Nc1ccc2c(N3CCCCC3)ncnc2c1)c1ccccc1C(F)(F)F | -10.2%
COc1ccc(-c2nc3ccncc3[nH]2)cc1 | -106%
COc1cccc(Nc2ccnc(-c3nnc(C)n3C3CCCCC3)c2)c1 | -22.9%
Cc1ccc([C@@H]2CN(c3cc(N4CCC(O)CC4)ncn3)C[C@H]2N(C)C)cc1 | -5.73%
O=C(NCc1ccc(Cl)cc1)c1ccc2c(=O)[nH]c3c(C(=O)NC4CCCC4)sc(=S)n3c2c1 | -79.2%
COc1ccc(-c2nc3ccccc3[nH]2)cc1 | -74.3%
Cc1nccn1CCC1CCN(c2nccc(-c3ccccn3)n2)CC1 | 5.85%
CCC1CCCCN1CCCNC(=O)Cn1ccc2cc(S(=O)(=O)N3CCCCC3)ccc21 (stereo not given) | -2.34%
COc1cncc(Nc2ncc(-c3ccccc3OC)c3c2OCC3)c1 | -19.7%
c1ccc(CNc2cc(-c3cc(N4CCCCC4)ncn3)c3cc[nH]c3n2)nc1 | -28.9%

SMILES | activity
CC(C)Cn1c(=O)c2ccccc2n2c(CCC(=O)N3CCN(c4ccccc4)CC3)nnc12 | -46.8%
Cc1c(C(=O)O)ccc2c1N[C@@H](c1cccc(C(F)(F)F)c1)[C@H]1CC=C[C@@H]21 | -5.85%
CCCCN1C(=O)c2cc(C(=O)NCCc3ccccc3Cl)nn2CC1(C)C(=O)NC1CCCC1 (stereo not given) | -0.43%
CCCn1c(=O)c2cc(F)ccc2n2c(SCc3c(F)cccc3Cl)nnc12 | -24.8%
CCCn1c(C)cnc1CC1CCN(C(=O)NCc2ccc(OC)cc2)C1 (stereo not given) | -3.34%
Cc1ccc(C)c(N2CCN(C(=O)c3ccc4c(=O)[nH]c5c(C(=O)NC(C)C)sc(=S)n5c4c3)CC2)c1 | -76.8%
CC(C)CCNC(=O)c1ccc2c(=O)[nH]c3c(C(=O)NC4CCCC4)sc(=S)n3c2c1 | -45.4%
COC(=O)[C@@H]1Cc2ncn(Cc3ccc(Cl)cc3)c2CN1CCCc1ccccc1 | -17%
O=C(Nc1ccc2ncnc(N3CCCCC3)c2c1)C1CCCCC1 | -81.1%
COc1ccc(CCNC(=O)c2ccc3c(=O)nc4c(-c5ccccc5)n[nH]n4c3c2)cc1OC | -10.5%
Cn1ccc2c(C(=O)NCCc3cnc[nH]3)nc(-c3ccc(N4CCOCC4)cc3)cc21 | 2.75%
O=C(CCCc1nnc2n3nc(-c4ccccc4)nc3c3ccccc3n12)N1CCC(N2CCCCC2)CC1 | -20.9%
Cc1cnc(C2CC2)n1C1CCCN(Cc2ccccc2)C1 (stereo not given) | -1.39%
Cn1ncc2c(N3CCN(S(N)(=O)=O)CC3)nc(C3CCCC3)nc21 | -39.7%
CCN(CC)CCCNC(=O)CCCc1nnc2n3nc(-c4ccccc4)nc3c3ccccc3n12 | -0.543%
CCOc1cc(OCC)c2c(-c3ccccc3)cc(=O)oc2c1 | -49.7%
CCN(CC)CCCNC(=O)CCc1nnc2n(Cc3ccc(Cl)cc3)c(=O)c3ccccc3n12 | -5.57%
CCNc1ncc(CN2CCN(c3ccncc3)CC2)cn1 | -0.695%
COc1ccc(N2C(=O)c3ccc(-c4ccco4)n3CC2(C)C(=O)NCc2ccccc2)cc1OC (stereo not given) | -17.5%
CCCC1c2cccn2CCN1C(=O)Nc1ccccc1Br (stereo not given) | -13.8%

Molecular target: Phenylethanolamine N-methyltransferase (Homo sapiens) (UniProt P11086)
Assay: as above
Settings: MTase-Glo luminescence, SAH detection, recombinant enzyme; measured here: PNMT max response; stronger effect = lower value

Sequence of Phenylethanolamine N-methyltransferase (Homo sapiens) (P11086 whole entry, looked up): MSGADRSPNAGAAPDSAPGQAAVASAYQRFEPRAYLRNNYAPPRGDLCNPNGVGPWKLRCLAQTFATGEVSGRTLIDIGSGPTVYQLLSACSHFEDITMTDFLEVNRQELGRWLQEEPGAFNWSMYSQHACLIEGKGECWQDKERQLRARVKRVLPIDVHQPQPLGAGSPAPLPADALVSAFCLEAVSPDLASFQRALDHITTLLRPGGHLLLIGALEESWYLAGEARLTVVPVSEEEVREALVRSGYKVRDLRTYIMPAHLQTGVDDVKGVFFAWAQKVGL

SMILES | activity
Cc1nn(C(=O)CCC(=O)N2CCC(Cc3nncn3CC3CC3)CC2)c2ccccc12 | 7.75%
CC1CCCCN1CCNC(=O)Cn1ccc2cc(S(=O)(=O)N3CCCCC3)ccc21 (stereo not given) | -1.89%
CC1CC(C)CN(S(=O)(=O)c2ccc3c(c2)oc(=O)n3CC(=O)Nc2ccc(Cl)cc2)C1 (stereo not given) | -61.6%
CCCC1=Nc2cc(C(=O)NCCCN3CCCCC3CC)ccc2Sc2ccc(C)cc21 (stereo not given) | 1.37%
Cc1ccc(NS(=O)(=O)c2ccc3c(c2)[C@H]2C=CC[C@H]2[C@@H](c2cccc(Cl)c2)N3)c(C)c1 | -18.5%
CC[C@H](C)NC(=O)c1sc(=S)n2c1[nH]c(=O)c1cc(Cl)ccc12 | -77%
Cc1noc(C)c1-c1cc(-c2ccc(CN(C)C)cc2)cn2cncc12 | -3.78%
CCN(CCc1nc2ccc(C)cc2[nH]1)C(=O)c1ccccc1C1CCNC1 (stereo not given) | 8.18%
O=S(=O)(c1ccc(Br)cc1)c1nnn2c1nc(NCCc1c[nH]c3ccccc13)c1ccccc12 | -6.06%
Cc1ccc(CNC(=O)c2ccc3c(=O)[nH]c4c(C(=O)NC(C)C)sc(=S)n4c3c2)cc1 | -17.2%
O=C(Nc1ccc2c(N3CCCCC3)ncnc2c1)c1ccccc1C(F)(F)F | -19.5%
COc1ccc(-c2nc3ccncc3[nH]2)cc1 | -86.1%
COc1cccc(Nc2ccnc(-c3nnc(C)n3C3CCCCC3)c2)c1 | 8.64%
Cc1ccc([C@@H]2CN(c3cc(N4CCC(O)CC4)ncn3)C[C@H]2N(C)C)cc1 | -0.207%
O=C(NCc1ccc(Cl)cc1)c1ccc2c(=O)[nH]c3c(C(=O)NC4CCCC4)sc(=S)n3c2c1 | -80.2%
COc1ccc(-c2nc3ccccc3[nH]2)cc1 | -79.7%
Cc1nccn1CCC1CCN(c2nccc(-c3ccccn3)n2)CC1 | 7.66%
CCC1CCCCN1CCCNC(=O)Cn1ccc2cc(S(=O)(=O)N3CCCCC3)ccc21 (stereo not given) | -1.74%
COc1cncc(Nc2ncc(-c3ccccc3OC)c3c2OCC3)c1 | 0.675%
c1ccc(CNc2cc(-c3cc(N4CCCCC4)ncn3)c3cc[nH]c3n2)nc1 | -32%

SMILES | activity
CC(C)Cn1c(=O)c2ccccc2n2c(CCC(=O)N3CCN(c4ccccc4)CC3)nnc12 | -1.48%
Cc1c(C(=O)O)ccc2c1N[C@@H](c1cccc(C(F)(F)F)c1)[C@H]1CC=C[C@@H]21 | -7.15%
CCCCN1C(=O)c2cc(C(=O)NCCc3ccccc3Cl)nn2CC1(C)C(=O)NC1CCCC1 (stereo not given) | -2.62%
CCCn1c(=O)c2cc(F)ccc2n2c(SCc3c(F)cccc3Cl)nnc12 | 0.382%
CCCn1c(C)cnc1CC1CCN(C(=O)NCc2ccc(OC)cc2)C1 (stereo not given) | -1.44%
Cc1ccc(C)c(N2CCN(C(=O)c3ccc4c(=O)[nH]c5c(C(=O)NC(C)C)sc(=S)n5c4c3)CC2)c1 | -17.9%
CC(C)CCNC(=O)c1ccc2c(=O)[nH]c3c(C(=O)NC4CCCC4)sc(=S)n3c2c1 | -38.7%
COC(=O)[C@@H]1Cc2ncn(Cc3ccc(Cl)cc3)c2CN1CCCc1ccccc1 | -1.27%
O=C(Nc1ccc2ncnc(N3CCCCC3)c2c1)C1CCCCC1 | -86.5%
COc1ccc(CCNC(=O)c2ccc3c(=O)nc4c(-c5ccccc5)n[nH]n4c3c2)cc1OC | -12.5%
Cn1ccc2c(C(=O)NCCc3cnc[nH]3)nc(-c3ccc(N4CCOCC4)cc3)cc21 | -6.64%
O=C(CCCc1nnc2n3nc(-c4ccccc4)nc3c3ccccc3n12)N1CCC(N2CCCCC2)CC1 | -10.5%
Cc1cnc(C2CC2)n1C1CCCN(Cc2ccccc2)C1 (stereo not given) | 0.832%
Cn1ncc2c(N3CCN(S(N)(=O)=O)CC3)nc(C3CCCC3)nc21 | -18%
CCN(CC)CCCNC(=O)CCCc1nnc2n3nc(-c4ccccc4)nc3c3ccccc3n12 | -1.05%
CCOc1cc(OCC)c2c(-c3ccccc3)cc(=O)oc2c1 | -65.2%
CCN(CC)CCCNC(=O)CCc1nnc2n(Cc3ccc(Cl)cc3)c(=O)c3ccccc3n12 | 0%
CCNc1ncc(CN2CCN(c3ccncc3)CC2)cn1 | 1.91%
COc1ccc(N2C(=O)c3ccc(-c4ccco4)n3CC2(C)C(=O)NCc2ccccc2)cc1OC (stereo not given) | -3.81%
CCCC1c2cccn2CCN1C(=O)Nc1ccccc1Br (stereo not given) | -7.98%
